# Test results from PubChem BioAssay (NCATS).
# Inconclusive results are not listed. A call without a number means that no potency is given here. Activity calls are given as the source filed them. The call rests on the fitted dose curve; in most records, active means well fitted cell-killing curve with a large enough effect; inconclusive means small, poorly fitted or top-dose-only effect; inactive means flat fitted curve, though single readings scatter.
# Test: Cell Viability - LYMP2-016 (AID 984); further: nearly all actives have a fitted effect of over 55% in size
# Settings: LYMP2-016 lymphoblastoid cell viability, qHTS; series mostly up to 92.2 µM
# Text: NIH Chemical Genomics Center [NCGC]
# NIH Molecular Libraries Screening Centers Network [MLSCN]
# National Institutes of Environmental Health Sciences [NIEHS]
# National Toxicology Program [NTP]
# We have developed a 1536-well cell-based assay for quantitative high throughput screening (qHTS) against a number of cell lines to determine in vitro cytotoxicity of small molecules. This particular assay uses a human lymphoblastoid cell line (LYMP2-016) purchased from Coriell Institute for Medical Research.
# NCGC Assay Protocol Summary:
# The CellTiter-Glo luminescent cell viability assay (Promega) is a homogeneous method to measure the number of viable cells in culture. The end point readout of this assay is based on quantitation of intracellular ATP, an indicator of metabolic activity, using the luciferase reaction. Luciferase catalyzes the oxidation of beetle Luciferin to oxyluciferin and light in the presence of ATP. The luminescent signal is proportional to amount of ATP present.
# Using the CellTiter-Glo luminescent cell viability assay, the amount of cellular ATP was measured in the lymphoblastoid cell line with complete culture medium following compound treatment for 24 hours. The assay was performed in opaque white Kalypsys 1536-well plates. In the screen, tetraoctylammonium bromide was used as positive control. Library compounds were measured for their ability to cause acute toxicity in the cell line, as reflected by a decrease in intracellular ATP levels, in a concentration-dependent manner. […] AC50 values were determined from concentration-response data modeled with the standard Hill equation.
# qHTS protocol for CellTiter Glo lymphoblastoid cellular assay
# [Step] [Parameter] [Value] [Description]
# 1. Reagent; 5 uL; 2500 lymphoblastoid cells/well
# 2. Time; 5 hr; 37 C incubation
# 4. Controls; 23 nL; Tetraoctylammonium bromide 6.4pM to 92 uM
# 5. Time; 24 hr; 37 C incubation
# 6. Reagent; 5 uL; CellTiter Glo reagent
# 7. Time; 30 min; Room Temperature
# 8. Detection; Luminescence; Viewlux plate reader
# Keywords: cell viability, cytotoxicity, lymphoblastoid cell line, luminescence, NTPHTS, NTPHTS_NCGC, NIEHS, DSSTox, MLSMR, MLSCN, NIH Roadmap, qHTS, NCGC
row,SMILES,Potency
1,C=C(C)C1CC=C(C)C(OC(C)=O)C1 (stereo not given),inactive
2,c1ccc2n[nH]nc2c1,inactive
3,Cc1ccc2nc(-c3ccc(N)cc3)sc2c1S(=O)(=O)O,inactive
4,C/C=C1\CC2C=CC1C2 (stereo not given),inactive
5,CC=O,inactive
6,C=CCCCCCC,inactive
7,CN(C)CCCCl,inactive
8,C=Cc1ccccc1C=C,inactive
9,CCOc1cccc(N)c1,inactive
10,CCCCCCCCCCCCC1CO1 (stereo not given),inactive
11,C=CCn1c(=O)n(CC=C)c(=O)n(CC=C)c1=O,inactive
12,c1ccc2c(c1)Oc1ccccc1S2,inactive
13,C[C@@H]1CC2(OC3C[C@@]4(C)C5=CC[C@H]6C(C)(C)C(O[C@@H]7OC[C@@H](O)[C@H](O)[C@H]7O)CC[C@@]67C[C@@]57CC[C@]4(C)C31)OC(O)C1(C)OC21 (stereo not given in full),inactive
14,O=C(O)c1ccccc1Cl,inactive
15,O=[N+]([O-])c1cccc(C(F)(F)F)c1,inactive
16,CCOc1cc(OCC)c(C(C)=O)cc1OCC,inactive
17,C=CC(=O)NC(C)C,inactive
18,CCOC(=O)OCC,inactive
19,CCN(Cc1ccccc1)c1ccccc1,inactive
20,CC(C)(C)c1ccc(OCC2CO2)cc1 (stereo not given),inactive

row,SMILES,Potency
1,O=C1OC(=O)c2c(Br)c(Br)c(Br)c(Br)c21,inactive
2,C1CCC2OC2C1 (stereo not given),inactive
3,CC(=O)c1nccs1,inactive
4,C(=C/c1ccccc1)/c1ccccc1,inactive
5,Clc1cc(Cl)cc(Cl)c1,inactive
6,CC(C)(C)OC=O,inactive
7,O=C(O)c1cccc([N+](=O)[O-])c1,inactive
8,O=C(O)c1cc(Cl)cc(Cl)c1,inactive
9,CC(=O)c1ccc([N+](=O)[O-])cc1,inactive
10,O=P(O)(OCc1ccccc1)OCc1ccccc1,inactive
11,C/C=C(/C)C#N,inactive
12,CC(C)c1ccccc1,inactive
13,CCOCC(=O)O,inactive
14,CC(=O)Nc1ccccc1C,inactive
15,CC(C)(c1cc(Br)c(OCC(Br)CBr)c(Br)c1)c1cc(Br)c(OCC(Br)CBr)c(Br)c1 (stereo not given),inactive
16,CC(=O)OC(C)C,inactive
17,CC(=O)C1(C)CC2=C(CCCC2(C)C)CC1C (stereo not given),inactive
18,Oc1cccc(Nc2ccccc2)c1,inactive
19,CCCCC(CC)COCC1CO1 (stereo not given),inactive
20,Cc1ccc(C(=O)O)cc1,inactive
